Experimental data taken from the supplement of paper PMC3334620.
The full ranking holds about 33,000 sequences; the median of “E-score (-0.5 to 0.5)” is about -0.043, and the highest 2% start at about 0.37. The sample holds the highest values, similar sequences and a random draw of the others, so the mix is not that of the screen.

The sequences below were run against T1, Upc2 (UniProt Q12151) (assay: PBM E-score (8-mer binding enrichment) (E-score (-0.5 to 0.5)); higher = stronger / more preferred TF binding). Details: protein concentration: 200 nM; construct: GST-full length.
T1 sequence: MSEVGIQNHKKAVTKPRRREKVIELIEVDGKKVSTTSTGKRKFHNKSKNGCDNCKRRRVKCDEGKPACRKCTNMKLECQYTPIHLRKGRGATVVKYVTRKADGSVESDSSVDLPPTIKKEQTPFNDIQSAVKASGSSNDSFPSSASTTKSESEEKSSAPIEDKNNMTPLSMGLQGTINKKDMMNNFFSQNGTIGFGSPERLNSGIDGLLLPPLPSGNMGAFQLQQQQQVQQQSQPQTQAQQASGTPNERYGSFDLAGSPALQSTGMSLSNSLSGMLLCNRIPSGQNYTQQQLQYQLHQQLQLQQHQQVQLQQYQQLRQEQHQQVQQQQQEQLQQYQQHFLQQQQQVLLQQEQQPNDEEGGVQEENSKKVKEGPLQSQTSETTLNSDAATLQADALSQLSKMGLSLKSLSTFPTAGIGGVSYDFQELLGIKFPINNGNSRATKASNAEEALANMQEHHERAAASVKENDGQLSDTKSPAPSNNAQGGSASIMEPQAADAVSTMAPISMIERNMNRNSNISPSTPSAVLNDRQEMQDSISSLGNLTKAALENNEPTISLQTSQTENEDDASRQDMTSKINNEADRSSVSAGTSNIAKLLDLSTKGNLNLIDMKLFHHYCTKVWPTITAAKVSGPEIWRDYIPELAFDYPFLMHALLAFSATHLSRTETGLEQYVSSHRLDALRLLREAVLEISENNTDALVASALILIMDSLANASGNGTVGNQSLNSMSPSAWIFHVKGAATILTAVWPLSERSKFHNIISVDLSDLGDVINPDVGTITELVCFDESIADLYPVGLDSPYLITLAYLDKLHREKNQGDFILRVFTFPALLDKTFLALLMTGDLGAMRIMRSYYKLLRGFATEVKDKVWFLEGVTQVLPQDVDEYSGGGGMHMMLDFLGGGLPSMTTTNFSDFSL
How it was run: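 Bound GST-tagged yeast transcription factors, applied at about 100-200 nM to double-stranded universal all-10-mer Agilent arrays, were detected with fluorescent anti-GST. Scans were normalised with masliner. A modified Wilcoxon-Mann-Whitney statistic, the E-score, was assigned to each ungapped eight-base word pooled with its reverse complement by the Universal PBM Analysis Suite.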

Sequence	PBM E-score
AACGTATC	0.142
CCAGGATA	0.0403
CCGTTCGC	0.201
CACGTAAA	0.253
CGCGTTCA	0.242
GTGACCGA	0.11
CCGCGTAC	0.324
GGCGTTTA	0.378
TGACGACA	0.0658
TACGACAA	0.46
ACCGACGT	0.238
CATATACG	0.463
CAGATTCC	-0.195
CTTGGCCC	-0.171
ACCGACGG	0.108
ACCGAAAG	0.108
CATAATCC	-0.0711
CAGATTGG	-0.303
CACGATCG	0.125
AGTTCGTA	0.439
ATCGACTG	0.0556
TCCGTACA	0.406
AGTATACT	0.242
CTATCGAA	-0.056
AGTCGTCC	-0.111

Sequence	PBM E-score
ACGTCGTC	0.206
GCGGTACC	0.0215
ACGCACGT	0.144
CGTCGTAG	0.37
CACCAATC	-0.249
GGTACGAC	0.475
AAACGAAG	0.464
ACGAGCGA	0.379
AAACGGTG	0.386
ACTGTCCA	-0.0712
ACTGAACG	0.395
ATTTCGCC	0.131
GCCGTATA	0.48
GAAACGAA	0.41
CATACGGG	0.367
CACGAGCA	-0.0761
AAGCGGCT	-0.0364
CGTATGTA	0.387
ACCAAACC	-0.0475
GACTCTCA	-0.187
ATGGGTTA	-0.00164
AACGAATT	0.378
AGGCGTGA	-0.00507
AAGTATAT	0.104
AAACTGAC	-0.0907

Sequence	PBM E-score
GTGAACGA	0.453
GTAAAGCA	0.223
ATACGGAG	0.411
ACCGTTAT	-0.0125
AGGTGAAT	-0.0674
ATTCGAAC	0.119
CCAGTTAC	-0.21
CTGGGTAA	-0.00044
AGACGAGA	0.184
CTCCACCC	-0.189
ACACGGAG	-0.0181
CTCGGCGC	0.069
ATGCACCA	-0.188
GAACGGCA	0.27
GCCTTCGC	-0.106
ATCGTTAC	0.264
ATACGATA	0.472
AATCGTTC	0.396
CATCATTA	-0.0416
AAGATCGG	-0.0541
ACAACACT	0.0862
ACAAATCT	0.0248
CCGTATAC	0.475
CCCCAAGG	-0.378
CAGAGACA	-0.356

Sequence	PBM E-score
AGAGCGTA	0.223
AACGATCA	0.379
AGTAAAGA	-0.212
CTCTTCCA	-0.0797
ATTCGTAG	0.285
GCCCCAGA	-0.09
ACGACGCC	0.306
CTTGTATC	-0.0734
CGCTATAC	0.392
ATGGAGCA	-0.0645
GTGTATAA	0.138
CGTATAAA	0.477
ACGACGCG	0.389
ACTCGTAG	0.353
GCTTACTA	-0.0799
CCAGTACC	0.0225
GGATGCTA	-0.0482
CCACCGAA	-0.00574
GCGTACCA	0.215
ACAGAGCG	-0.0821
CACCGTAA	0.32
CATACAAG	-0.192
AACTGTAA	0.103
AAACGATA	0.459
ATAACGAC	0.159

Sequence	PBM E-score
AGGCGTGC	-0.0583
ATCATCTA	-0.0847
CACTAGGA	-0.245
AGTACACC	0.0771
CCTGAGAA	-0.0858
ACCAGTGG	-0.247
ACTGCGCC	-0.147
CGGAACAA	0.0835
CTGTATAC	0.281
CATTCGCA	0.0275
CTACGAAG	0.316
CGAAACAA	0.188
ACACGACT	0.194
ACAATCCA	-0.0823
ATGTAAAC	0.27
GATTCGCA	0.131
AACCTGCT	-0.0408
TAAATTGA	-0.0257
CAGTACAA	-0.0317
CCTCGATA	-0.0083
CAGTCGGA	-0.016
AAAAACGG	0.117
CAAGCGAC	0.169
AGCAAGAG	-0.203
CGGTACGC	0.324

Sequence	PBM E-score
AGATTCTC	-0.0164
ATTTATAC	0.41
AAGGCCGT	0.244
ACTCAGTA	0.18
CCGTCGTC	0.0861
AACCATAA	-0.0292
ACCGTACT	0.214
ACTAACCT	0.042
ATGACTCA	0.029
CTTGCAGA	-0.17
CTCGTACA	0.489
GAACGGGC	0.291
CCCCTTTA	-0.129
CGTACCAG	0.39
GAATCGTC	0.052
GAAACAAA	0.0262
GTGTCGCA	0.0927
ATCAGACG	0.0965
CAGCATAA	-0.0242
CCGCATAA	0.121
CCGAGGCA	-0.0905
CATCGTGC	0.054
CACGACGC	0.0689
AGCGACCT	0.132
CTCGTAAG	0.43

Sequence	PBM E-score
GCGAGCGA	0.226
CAAGATAG	-0.0974
CTCACGAC	-0.146
CCTACGAC	0.232
TAGCTAAA	0.119
ACGATCGT	0.438
CTTACAGC	-0.0579
CCTATAGC	-0.286
CCTCGTTA	0.399
CTGTACGA	0.488
AACGAGTC	0.414
ATCAGAGA	-0.167
CGTACGAG	0.465
CAGTTTAG	-0.0566
ACGAGGCT	0.406
CCCGTTTC	0.197
ACGTAGCA	0.0515
AGGGAACC	-0.104
CTTTACGA	0.471
CTGCTCTA	-0.0369
CAAACCCA	0.0481
AACGACTC	0.401
TATCGTCA	0.0773
ATTGTTGG	-0.153
CGTTAACC	0.348

Sequence	PBM E-score
AGAACGTG	-0.00321
CCCGAGCC	-0.0326
CAGGAACG	0.396
CTTTATAC	0.303
ACACGACA	0.221
ACACGAGT	0.162
CTGGTATC	-0.187
CGACTCTC	0.179
AGTAAACA	0.0452
CTACCACA	-0.234
ACAACTAC	-0.129
AAACAGGA	-0.139
CGTACATA	0.415
GGTTCAAC	0.0526
AGCGAGGA	0.144
GGTTCAGA	-0.186
AGCCAATC	-0.0383
TCGCCGCA	-0.0606
CGGACGAC	-0.21
AGCGAGGG	0.245
ATGGGCCC	-0.0858
AACGACAG	0.419
CCCGCCAA	0.00973
GGCCTCTA	-0.0932
CGGCTGCC	-0.0671

Sequence	PBM E-score
ATCGAGAT	-0.0275
ACGCACTC	0.151
CCGAGCTA	0.0202
AGCCGTGG	-0.17
CCTCGTGA	0.168
ATATAATC	-0.158
GCTCTTAA	0.108
CCGGAGAC	-0.0181
CGAACGAG	0.427
AGTACAAG	-0.052
ACTTCGTC	0.0529
ACCCTCGC	0.0921
CCTCCTCC	-0.105
CTCTCAAG	-0.308
CGTATCAA	0.37
ACCGAAGT	0.147
CACGAAGG	0.00451
CGGGCATC	0.0742
GCACGAAC	0.25
